Where “and” joins values, the source holds several entries; their conditions need not be identical. Identical values can stand only once. Results filed as inconclusive are left out. Calls of active or inactive are those of the source. Unless noted, calls come from the whole dose curve; as a rule, active = well fitted curve in the direction sought with a large enough effect; inconclusive = small, poorly fitted or top-dose-only effect, or another doubt; inactive = no such curve, though single readings can be large; an effect the other way counts as inactive or inconclusive.
Columns and labels:
[1] = AP1 Signaling Pathway (AID 357; active = well fitted curve in either direction with a large enough effect, not every such curve was filed as active; note: % is set by controls: 0 for no effect and ±100 for the full control effect); conditions: ME-180 AP-1-bla reporter, EGF-induced, beta-lactamase ratio, 5 h; series mostly up to 38 µM
Outline: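 ME-180 cells with beta-lactamase reporter under AP-1 response element, stimulated with EC50 EGF; compounds tested in titration series, 5 h at 37 °C. CCF4 substrate added 2.5 h at room temperature; 460/530 nm emission ratio gave %activity and AC50.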

[2] = target: Cytochrome P450 1A2 (Homo sapiens) (UniProt P05177); test: p450-cyp1a2 (AID 410; calls by dose curve; note: potency is the fitted concentration of half-maximal effect;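 for activity change, negative = inhibition: -100% = full effect of reference inhibitor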); conditions: recombinant CYP1A2, luciferin-ME demethylation, luminescence; series mostly up to 57 µM
Outline: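 Human CYP1A2 (20nM) demethylated Luciferin-ME at its Km (100uM) in 100mM KPO4. After 10 min compound preincubation, NADPH regeneration ran the reaction 60 min at room temperature. Luciferin was read by luminescence, normalized to 57 uM furafylline.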

[3] = NFAT Signaling Pathway (AID 444; active = well fitted curve in either direction with a large enough effect, not every such curve was filed as active;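 note: carbachol stimulus at about its EC50 of 1 µM final; % is set by controls: 0 for no effect and ±100 for the full control effect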); conditions: Jurkat NFAT-bla M1, carbachol, beta-lactamase ratio, 5 h
Outline: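 Jurkat cells carrying an NFAT-driven β-lactamase reporter and co-transfected muscarinic M1 receptor were treated with compound plus carbachol (1 uM final, an EC50 level) for 5 h at 37 °C. CCF4 loading followed for 1 h at RT; 460/530 nm ratio gave %activity.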

[4] = Stat Signaling Pathway (AID 446; active = well fitted curve in either direction with a large enough effect, not every such curve was filed as active;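 note: ME-180 cervical cancer cells given 40 pM IL-6 alongside compound; SIE-controlled beta-lactamase reporter measured as 460/530 nm FRET emission ratio; % is set by controls: 0 for no effect and ±100 for the full control effect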); conditions: ME-180 (cervical carcinoma) SIE beta-lactamase reporter, IL-6 stimulated, 5 h; series mostly up to 38 µM
Outline: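 IL-6/STAT signaling read in ME-180 cells via an SIE beta-lactamase reporter. Stimulus was 40 pM IL-6 (its AC50) for 5 hrs, so both activation and inhibition register.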

[5] = target: Mitogen-activated protein kinase 10 (Mus musculus) (UniProt Q61831); test: JNK3 AlphaScreen Assay (AID 530; active = well fitted curve in either direction with a large enough effect, not every such curve was filed as active;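 note: kinase came from lysate of stimulated human HepG2 cells; signal reports phosphorylation of biotinylated GST-cJun 1-79 at Ser73 with 10 µM ATP; % is set by controls: 0 for no effect and ±100 for the full control effect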); conditions: JNK3 lysate, c-Jun phosphorylation; series mostly up to 57.1 µM
Outline: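 JNK3 came from HepG2 lysates pre-activated with IL-1beta and TNF-alpha and phosphorylated biotinylated GST-cJun (1-79) at 10 uM ATP, pH 7.6, room temperature. Compounds were titrated. AlphaScreen signal used anti-phospho-cJun (Ser73) antibody.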

[6] = target: 3',5'-cyclic-AMP phosphodiesterase 4B (Homo sapiens) (UniProt Q07343); test: qHTS Assay for Inhibitors of PDE-IV (AID 607; active = well fitted activation curve with a large enough effect in the main read-out, with a control signal flat, not every such curve was filed as active; note: % of control where 0% means no effect); conditions: HEK293 ACTOne CNG channel cells, membrane potential fluorescence; series mostly up to 22.9 µM
Outline: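 Live HEK293 cells with a modified cyclic nucleotide-gated (CNG) channel report intracellular cAMP via membrane-potential dye fluorescence (ex 535/em 590 nm). Endogenous PDE-IV was targeted. Compounds were tested at up to 22.9 uM final; RO 20-1724 100 uM served as control.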

[7] = target: Guanine nucleotide-binding protein G(i) subunit alpha-1 (Homo sapiens) (UniProt P63096); test: qHTS Assay for Inhibitors of RGS12 GoLoco Motif Activity (Green Fluorophore) (AID 879); conditions: Galphai1/FITC-RGS12 GoLoco peptide, fluorescence polarization; series mostly up to 57.1 µM;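 note: 0% = labeled peptide with Gαi1 and full inhibition = labeled peptide alone without protein; negative values mean loss of peptide binding seen as reduced polarization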
Outline: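 Fluorescence polarization assay: 50 nM Gαi1 with 10 nM FITC-labeled RGS12 GoLoco peptide in 10 mM Tris pH 7.5, 150 mM NaCl, 0.1 mM GDP, 0.05% NP40, 10 min at room temperature with compound.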

[8] = target: Cytochrome P450 2D6 (Homo sapiens) (UniProt P10635); test: qHTS Assay for Inhibitors and Substrates of Cytochrome P450 2D6 (AID 891); conditions: recombinant CYP2D6, luciferin-ME EGE luminescence; series mostly up to 57.1 µM; note: nearly all actives have a fitted effect of over 60% in size; note: potency is the fitted concentration of half-maximal effect
Outline: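 Human CYP2D6 (5 nM) with 30 uM Luciferin-ME EGE (at Km) in 100 mM KPO4, compound preincubated 10 min, then NADPH regeneration system for 60 min at room temperature. Luciferin read by luminescence; normalized to 1.43 uM quinidine.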

[9] = target: Pyruvate kinase (Leishmania mexicana) (UniProt Q27686); test: qHTS Validation Assay for Inhibitors of Leishmania Mexicana Pyruvate Kinase (AID 945);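 note: 0% = DMSO only neutral control wells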; conditions: purified L. mexicana pyruvate kinase, enzyme activity, E451W mutant enzyme; series mostly up to 57.5 µM
Outline: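 Luminescent ATP detection (PKLight) after a 1 h room-temperature reaction of 0.2 nM LmPYK E451W mutant with 0.5 mM PEP and 0.1 mM ADP at pH 7.2. Activity is normalized to DMSO-only control wells.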

[10] = target: Pyruvate kinase PKM (Homo sapiens) (UniProt P14618); test: qHTS Assay for Activators of Human Muscle Pyruvate Kinase (AID 954; active = well fitted curve in the direction sought with a large enough effect, not every such curve was filed as active;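 note: 0% = uninhibited enzyme and -100% = no enzyme or full thiadiazolimine inhibition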); conditions: purified human muscle pyruvate kinase, luciferase-coupled luminescence, 1 h; series mostly up to 57.5 µM
Outline: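 Enzyme was run at intermediate activity so both inhibitors and activators could be detected. ATP formed from ADP and PEP by 0.1 nM human PKM2 during a 1 h room-temperature incubation was quantified by coupled luciferase luminescence.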

[11] = target: Alpha-galactosidase A (Homo sapiens) (UniProt P06280); test: Counterscreen for Glucocerebrosidase Inhibitors: qHTS Assay for Human alpha-Galactosidase at pH 4.5 (AID 992); conditions: purified enzyme, fluorogenic substrate; series mostly up to 76.9 µM; note: 0% is about no effect
Outline: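 Read-out is 4-methylumbelliferone fluorescence (365 nm excitation, 440 nm emission) after a pH 10 NaOH/glycine stop. Reactions held 2 nM enzyme and 80 uM substrate at pH 4.5 for 20 min at room temperature.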

[12] = target: alpha-glucosidase (Oryza sativa, rice) (UniProt Q653V4); test: Counterscreen for Glucocerebrosidase Inhibitors: qHTS Assay for Rice alpha-Glucosidase at pH 5.0 (AID 997); conditions: rice alpha-glucosidase enzyme activity; series mostly up to 76.9 µM;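 note: 0% = full activity with enzyme and -100% = basal without enzyme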
Outline: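 Rice alpha-glucosidase (4 nM final) with 400 uM 4-methylumbelliferyl-alpha-D-glucopyranoside in citrate buffer pH 5.0, 20 min at room temperature, stopped at pH 10; fluorescence 365/440 nm, compounds 0.7 nM–77 uM, AC50 from Hill fits.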

[13] = target: DNA dC->dU-editing enzyme APOBEC-3G (Homo sapiens) (UniProt Q9HC16); test: qHTS for inhibitors of Vif-A3G interactions: Validation (AID 588379); conditions: Vif-A3G protein interaction assay; series mostly up to 46.1 µM; note: 0% is about no effect
Outline: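 HeLa cells stably expressing Vif and A3G-eYFP, 700 cells/well, incubated overnight at 37 deg C, then exposed to compound overnight at 37 deg C. Inhibition of Vif-mediated degradation read as increased yellow fluorescence (Ex 488/Em 500-530) by laser-scanning cytometry.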

[14] = tested on: Zika virus NS2B-NS3 protease; test: Primary screen GU AMC qHTS for Zika virus inhibitors (AID 1347154); conditions: Zika NS2B-NS3 unlinked protease, AMC fluorogenic substrate; series mostly up to 54.1 µM;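 note: 0% = no-inhibitor control and -100% = no-enzyme control; nearly all actives have a fitted effect of over 70% in size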
Outline: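 Unlinked Zika NS2B hydrophilic domain/NS3 protease domain noncovalent complex (25 nM final) in 10 mM Tris-HCl pH 8.0, 0.01% Tween 20, with AMC peptide substrate. Fluorescence (ex 340, em 450 nm) change over 15 min, room temperature; percent inhibition fitted to 4-parameter Hill equation.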

[15] = Primary qHTS for small molecule stabilizers of the endoplasmic reticulum resident proteome: Secreted ER Calcium Modulated Protein (SERCaMP) assay (AID 1508630); conditions: SH-SY5Y GLuc-SERCaMP (Gaussia luciferase released on ER calcium loss) secretion, thapsigargin, luminescence; series mostly up to 38.4 µM; note: % is set by controls: 0 for no effect and ±100 for the full control effect
Outline: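 GLuc-SERCaMP-expressing SH-SY5Y cells, pretreated 16 h with compound, are challenged with thapsigargin to empty ER calcium stores; after 4 h, coelenterazine is added directly to the medium and luminescence is imaged.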

[16] = target: Glucocorticoid receptor (Homo sapiens) (UniProt P04150); test: GR-GFP Redistribution (AID 450;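 active = compounds whose dose series gives a full or clear partial fitted curve of increased nuclear translocation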; note: potency is the fitted concentration of half-maximal effect); conditions: U2OS GR-GFP nuclear translocation, laser cytometry, 2 h
[17] = target: Glucocorticoid receptor (Homo sapiens) (UniProt P04150); test: GR-EFC Redistribution (AID 451; calls by dose curve; note: potency is the fitted concentration of half-maximal effect); conditions: CHO-K1 GR-EFC translocation, beta-gal luminescence, 2 h
Outline: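 CHO-K1 cells stably expressing nuclear-localized β-gal enzyme acceptor and GR fused C-terminally to the enzyme donor fragment; ligand-driven nuclear translocation restores β-gal by complementation. Compounds titrated up to 46 uM final, 2 h at 37 °C; luminescence read.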

[18] = target: Ubiquitin carboxyl-terminal hydrolase 1 (Homo sapiens) (UniProt O94782); test: Inhibitors of USP1/UAF1: Pilot qHTS (AID 504865); conditions: purified USP1/UAF1, Ub-rhodamine cleavage fluorescence; series mostly up to 114 µM;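 note: rhodamine fluorescence freed from ubiquitin-rhodamine substrate followed over time; top concentration of the series differs between compounds; % is set by controls: 0 for no effect and ±100 for the full control effect; nearly all actives have a fitted effect of over 35% in size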
Outline: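 USP1/UAF1 complex (1nM) preincubated with compound 15 min at room temperature, then Ub-Rho substrate (150nM final) added. Fluorescence read kinetically at 480/540 nm, 6 reads every 60 seconds. Buffer: 50mM HEPES pH 7.8, 0.5mM EDTA, 0.1 mg/ml BSA, 1mM TCEP, 0.01% Tween-20.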

[19] = target: Cytochrome P450 3A4 (Homo sapiens) (UniProt P08684); test: qHTS Assay for Activators of Cytochrome P450 3A4 (AID 885); conditions: recombinant CYP3A4, Luciferin-PPXE luminescence, 60 min; series mostly up to 57.1 µM; note: nearly all actives have a fitted effect of over 65% in size; note: potency is the fitted concentration of half-maximal effect
Outline: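 Quantitative HTS format: compounds preincubated with 20nM human CYP3A4 and Luciferin-PPXE substrate at KM, reaction started by NADPH regeneration, stopped after 60 min, luciferase luminescence read 20 min later.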

Chain of Pyruvate kinase (Leishmania mexicana) (Q27686 2-499 E452W): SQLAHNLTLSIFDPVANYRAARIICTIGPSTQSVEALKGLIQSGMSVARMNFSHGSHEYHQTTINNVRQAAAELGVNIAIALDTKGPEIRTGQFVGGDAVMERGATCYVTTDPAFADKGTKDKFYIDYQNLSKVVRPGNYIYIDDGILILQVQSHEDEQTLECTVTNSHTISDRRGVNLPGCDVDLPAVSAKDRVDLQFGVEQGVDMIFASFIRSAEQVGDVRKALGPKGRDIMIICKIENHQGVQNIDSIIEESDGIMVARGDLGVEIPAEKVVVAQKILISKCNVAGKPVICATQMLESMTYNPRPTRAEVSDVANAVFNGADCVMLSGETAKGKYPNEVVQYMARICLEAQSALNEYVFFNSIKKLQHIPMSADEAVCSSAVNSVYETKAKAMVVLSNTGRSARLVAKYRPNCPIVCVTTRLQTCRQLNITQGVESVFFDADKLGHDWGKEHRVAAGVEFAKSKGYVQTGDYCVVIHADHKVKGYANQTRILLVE
Chain of Pyruvate kinase PKM (Homo sapiens) (P14618 whole entry, looked up): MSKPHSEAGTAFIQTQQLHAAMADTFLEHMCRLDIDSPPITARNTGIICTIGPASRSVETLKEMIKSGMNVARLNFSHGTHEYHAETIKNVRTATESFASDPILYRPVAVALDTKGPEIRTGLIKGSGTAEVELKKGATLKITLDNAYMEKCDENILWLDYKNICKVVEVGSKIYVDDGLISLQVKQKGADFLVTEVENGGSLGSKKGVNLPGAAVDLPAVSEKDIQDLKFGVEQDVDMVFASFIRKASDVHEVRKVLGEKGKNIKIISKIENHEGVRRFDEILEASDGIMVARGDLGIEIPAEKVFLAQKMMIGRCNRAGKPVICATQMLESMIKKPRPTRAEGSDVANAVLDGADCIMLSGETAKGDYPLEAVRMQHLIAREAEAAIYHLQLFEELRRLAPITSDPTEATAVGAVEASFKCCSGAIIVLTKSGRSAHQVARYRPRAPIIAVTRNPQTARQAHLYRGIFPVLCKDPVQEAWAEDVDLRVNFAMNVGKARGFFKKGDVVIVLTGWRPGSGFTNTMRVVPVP
Chain of 3',5'-cyclic-AMP phosphodiesterase 4B (Homo sapiens) (Q07343 whole entry, looked up): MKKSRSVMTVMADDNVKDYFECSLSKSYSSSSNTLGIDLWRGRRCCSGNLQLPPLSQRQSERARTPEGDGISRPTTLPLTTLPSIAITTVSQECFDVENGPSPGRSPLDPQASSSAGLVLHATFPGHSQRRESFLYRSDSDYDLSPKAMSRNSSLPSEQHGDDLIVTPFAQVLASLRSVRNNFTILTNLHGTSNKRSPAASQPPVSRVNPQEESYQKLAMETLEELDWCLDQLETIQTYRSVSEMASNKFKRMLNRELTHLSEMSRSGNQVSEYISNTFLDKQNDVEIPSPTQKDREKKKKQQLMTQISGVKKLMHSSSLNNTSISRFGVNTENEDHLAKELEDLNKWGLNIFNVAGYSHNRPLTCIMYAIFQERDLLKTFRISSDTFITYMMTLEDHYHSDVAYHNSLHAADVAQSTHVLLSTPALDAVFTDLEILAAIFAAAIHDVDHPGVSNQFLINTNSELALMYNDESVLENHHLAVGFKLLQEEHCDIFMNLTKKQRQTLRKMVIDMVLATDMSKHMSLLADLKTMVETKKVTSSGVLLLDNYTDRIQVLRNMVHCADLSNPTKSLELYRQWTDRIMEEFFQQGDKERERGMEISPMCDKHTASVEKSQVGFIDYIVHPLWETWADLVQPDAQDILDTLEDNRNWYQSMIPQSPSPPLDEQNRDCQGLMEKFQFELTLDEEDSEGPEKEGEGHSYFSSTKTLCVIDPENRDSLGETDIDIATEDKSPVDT
Chain of DNA dC->dU-editing enzyme APOBEC-3G (Homo sapiens) (Q9HC16 whole entry, looked up): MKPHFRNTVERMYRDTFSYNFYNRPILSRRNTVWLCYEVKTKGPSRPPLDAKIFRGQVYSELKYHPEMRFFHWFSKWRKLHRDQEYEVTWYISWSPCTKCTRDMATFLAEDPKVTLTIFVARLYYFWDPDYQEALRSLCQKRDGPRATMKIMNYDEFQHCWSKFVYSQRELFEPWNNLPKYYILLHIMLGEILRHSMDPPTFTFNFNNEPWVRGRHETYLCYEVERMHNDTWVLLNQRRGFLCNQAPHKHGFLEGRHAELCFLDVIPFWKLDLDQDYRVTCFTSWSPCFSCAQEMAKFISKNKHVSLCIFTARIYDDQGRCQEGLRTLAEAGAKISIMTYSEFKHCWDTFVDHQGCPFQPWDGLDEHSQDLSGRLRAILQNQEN
Chain of Cytochrome P450 1A2 (Homo sapiens) (P05177 whole entry, looked up): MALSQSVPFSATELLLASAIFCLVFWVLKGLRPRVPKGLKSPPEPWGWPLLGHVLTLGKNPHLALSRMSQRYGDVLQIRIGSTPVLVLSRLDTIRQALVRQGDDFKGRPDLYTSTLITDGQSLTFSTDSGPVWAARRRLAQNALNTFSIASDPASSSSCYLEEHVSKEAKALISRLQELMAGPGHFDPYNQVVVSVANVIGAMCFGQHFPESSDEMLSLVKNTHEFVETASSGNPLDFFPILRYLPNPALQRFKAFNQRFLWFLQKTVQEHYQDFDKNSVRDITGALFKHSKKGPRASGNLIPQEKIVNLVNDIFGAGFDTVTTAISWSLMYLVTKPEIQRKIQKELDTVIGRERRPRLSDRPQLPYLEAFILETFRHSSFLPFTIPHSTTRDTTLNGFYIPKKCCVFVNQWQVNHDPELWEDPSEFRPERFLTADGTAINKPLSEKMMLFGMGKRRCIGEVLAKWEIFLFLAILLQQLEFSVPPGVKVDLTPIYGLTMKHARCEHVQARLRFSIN
Chain of Guanine nucleotide-binding protein G(i) subunit alpha-1 (Homo sapiens) (P63096 whole entry, looked up): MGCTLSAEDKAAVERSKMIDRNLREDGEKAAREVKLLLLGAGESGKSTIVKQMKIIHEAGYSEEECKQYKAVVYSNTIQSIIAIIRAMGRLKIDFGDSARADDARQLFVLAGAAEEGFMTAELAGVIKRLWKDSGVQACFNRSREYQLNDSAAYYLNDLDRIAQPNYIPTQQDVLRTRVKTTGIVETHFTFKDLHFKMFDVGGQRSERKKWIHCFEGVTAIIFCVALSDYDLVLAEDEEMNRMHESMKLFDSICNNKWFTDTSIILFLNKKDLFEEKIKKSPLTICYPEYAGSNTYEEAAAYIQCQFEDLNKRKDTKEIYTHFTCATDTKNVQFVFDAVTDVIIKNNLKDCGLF
Chain of Alpha-galactosidase A (Homo sapiens) (P06280 whole entry, looked up): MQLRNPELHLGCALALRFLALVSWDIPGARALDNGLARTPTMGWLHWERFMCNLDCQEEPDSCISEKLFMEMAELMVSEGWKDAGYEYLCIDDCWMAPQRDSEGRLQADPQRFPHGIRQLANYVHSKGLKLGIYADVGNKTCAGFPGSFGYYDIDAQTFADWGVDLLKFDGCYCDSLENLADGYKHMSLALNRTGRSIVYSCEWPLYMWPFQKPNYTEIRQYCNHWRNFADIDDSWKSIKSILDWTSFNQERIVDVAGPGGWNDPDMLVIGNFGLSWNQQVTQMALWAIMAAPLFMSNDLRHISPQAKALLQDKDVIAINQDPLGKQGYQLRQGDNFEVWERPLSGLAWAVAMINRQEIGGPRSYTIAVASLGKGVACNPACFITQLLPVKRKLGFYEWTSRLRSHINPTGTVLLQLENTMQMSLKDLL
Chain of Cytochrome P450 2D6 (Homo sapiens) (P10635 whole entry, looked up): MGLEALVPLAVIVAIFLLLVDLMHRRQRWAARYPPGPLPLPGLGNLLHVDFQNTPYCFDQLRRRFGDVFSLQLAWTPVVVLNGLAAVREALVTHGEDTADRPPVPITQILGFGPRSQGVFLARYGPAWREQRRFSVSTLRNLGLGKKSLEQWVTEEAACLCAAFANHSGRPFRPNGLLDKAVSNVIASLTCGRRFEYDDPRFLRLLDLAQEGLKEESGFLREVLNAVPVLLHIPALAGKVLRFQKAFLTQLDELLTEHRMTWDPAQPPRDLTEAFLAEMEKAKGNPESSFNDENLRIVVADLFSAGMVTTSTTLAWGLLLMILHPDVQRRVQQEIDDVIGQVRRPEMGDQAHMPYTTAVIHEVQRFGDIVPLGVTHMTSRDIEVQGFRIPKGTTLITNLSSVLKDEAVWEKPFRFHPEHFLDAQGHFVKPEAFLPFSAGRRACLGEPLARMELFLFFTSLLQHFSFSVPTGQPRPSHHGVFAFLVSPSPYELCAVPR
Chain of Glucocorticoid receptor (Homo sapiens) (P04150 whole entry, looked up, the tested form may be a part): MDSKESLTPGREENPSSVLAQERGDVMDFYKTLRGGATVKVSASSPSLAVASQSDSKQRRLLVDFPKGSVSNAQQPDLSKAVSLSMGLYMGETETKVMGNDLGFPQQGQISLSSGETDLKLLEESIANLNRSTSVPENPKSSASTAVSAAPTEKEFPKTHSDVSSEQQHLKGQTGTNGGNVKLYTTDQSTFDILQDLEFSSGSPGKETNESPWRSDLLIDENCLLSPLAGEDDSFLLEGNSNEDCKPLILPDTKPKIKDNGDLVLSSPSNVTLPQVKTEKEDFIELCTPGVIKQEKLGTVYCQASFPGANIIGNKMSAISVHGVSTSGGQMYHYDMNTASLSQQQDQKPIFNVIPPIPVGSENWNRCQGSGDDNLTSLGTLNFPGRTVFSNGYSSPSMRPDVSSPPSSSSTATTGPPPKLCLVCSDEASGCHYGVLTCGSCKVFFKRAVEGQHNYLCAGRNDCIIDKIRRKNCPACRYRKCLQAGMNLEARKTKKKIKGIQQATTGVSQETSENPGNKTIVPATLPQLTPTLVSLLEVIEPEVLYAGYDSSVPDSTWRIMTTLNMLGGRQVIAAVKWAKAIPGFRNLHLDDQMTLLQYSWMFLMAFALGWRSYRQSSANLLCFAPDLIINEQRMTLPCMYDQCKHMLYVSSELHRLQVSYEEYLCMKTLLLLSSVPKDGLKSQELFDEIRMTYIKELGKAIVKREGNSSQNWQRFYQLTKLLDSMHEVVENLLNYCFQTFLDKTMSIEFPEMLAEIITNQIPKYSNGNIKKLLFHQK

O=C1NCN(c2ccccc2)C12CCN(C[C@H]1COc3ccccc3O1)CC2
inactive: outcome [1] | activity change, negative = inhibition ([3]; at 38 µM (top of the series)) 1.71% | outcome [4] | outcome [5] | Potency [6] | outcome [7] | outcome [9] | outcome [10] | outcome [11] | outcome [12] | Potency [13] | Potency [14] | Potency [15]
active: Potency [2] 12.6 µM | Potency [8] 126 nM and 63.1 nM

CN1CCN(C(=O)O[C@@H]2c3nccnc3C(=O)N2c2ccc(Cl)cn2)CC1
inactive: outcome [1] | Potency [2] | activity change, negative = inhibition ([3]; at 38 µM (top of the series)) -27.2% | outcome [4] | outcome [5] | Potency [6] | Potency [8] | Potency [13] | Potency [14] | Potency [15]

CN1CCN(C(=O)OC2c3nccnc3C(=O)N2c2ccc(Cl)cn2)CC1 (stereo not drawn)
inactive: outcome [1] | activity change, negative = inhibition ([3]; at 17.2 µM (top of the series)) 3% | outcome [4] | Potency [14] | Potency [15]

CC[C@]1(C2=NCCN2)Cc2ccccc2O1
inactive: outcome [1] | Potency [2] | activity change, negative = inhibition ([3]; at 38 µM (top of the series)) -18.1% | outcome [5] | Potency [6] | outcome [7] | outcome [9] | outcome [10] | outcome [11] | outcome [12] | Potency [13] | Potency [14] | Potency [15]

C/C(=C\C=C/[C@@H](C)C(=O)O)[C@H]1CN[C@H](C(=O)O)[C@@H]1CC(=O)O
inactive: Potency [2] | Potency [16] > 46 µM | Potency [17] > 46 µM | outcome [5] | Potency [18] | Potency [13] | Potency [14] | Potency [15]

O=NN1CCCC1c1cccnc1 (stereo not drawn)
inactive: Potency [14] | Potency [15]

Cn1cc(C(=O)C(=O)N[C@H]2CN3CCC2CC3)c2ccccc21
active: Potency [2] 15.8 µM | Potency [8] 63.1 nM
inactive: Potency [16] > 46 µM | Potency [17] > 46 µM | outcome [5] | Potency [18] | Potency [13] | Potency [14] | Potency [15]

c1ccc(CCCCN2CCC(c3ccccc3)CC2)cc1
inactive: Potency [16] > 46 µM | Potency [17] > 46 µM | outcome [5] | Potency [13] | Potency [14] | Potency [15]
active: Potency [2] 15.8 µM | Potency [19] 31.6 µM | Potency [8] 39.8 nM

C/C(O)=C(/C#N)C(=O)Nc1cc(Br)ccc1Br
active: Potency [2] 5.01 µM and 2.51 µM
inactive: outcome [1] | activity change, negative = inhibition ([3]; at 38 µM (top of the series)) 6.53% | outcome [4] | Potency [16] > 46 µM | Potency [17] > 46 µM | Potency [6] | outcome [7] | Potency [19] | Potency [8] | outcome [9] | outcome [10] | outcome [11] | outcome [12] | Potency [13] | Potency [14] | Potency [15]

Source: PubChem BioAssay (NCATS)
